# Compounds without any hit were thinned out: in the full panel of roughly 83,000, 20% have a hit.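 Single-concentration screen, 48 h exposure, 96-well plates. Endpoint: percent growth. Below 10 = active.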 Calls of active or inactive are those of the source.
# Test system: MDA-MB-468 breast
# Test: NCI-60 one-dose screen, 48 h (100 = growth as untreated, 0 = no growth, -100 = all killed)
# Settings: 10 µM unless noted
row,SMILES,growth
1,COc1ccc(-c2cn3c(ccc4ccccc43)n2)cc1,108% (inactive)
2,C[C@@H]1CN(Cc2ccc(/C=C/c3n[nH]c4ccc5nc(-c6cn[nH]c6C(F)(F)F)c6c(c5c34)CCCC6)cc2)C[C@H](C)O1,76.9% (inactive)
3,CN1C(=O)/C(=C\c2c(Cl)cccc2Cl)c2ccccc21,37.7% (inactive)
4,CC/C(=C(/c1ccc(Cl)cc1)c1ccc(OCCN2CCCCCC2)cc1)c1ccccc1,78.3% (inactive)
5,O=C(NCCO)c1cccnc1,93.7% (inactive)
6,COc1cccc(/C=C2\COc3ccc(O)c(O)c3C2=O)c1OC,-19.2% (active)
7,COc1ccc(-c2ccccc2)cc1C(=O)c1ccc(-c2ccccc2)cc1,64.6% (inactive)
8,NC(N)=NC(N)=NCCCc1ccco1,107% (inactive)
9,COc1ccc(NC(=O)c2sc3nc(C)c(C(=O)c4ccc(OC)cc4)cc3c2N)cc1,13.2% (inactive)
10,CN1CCCNc2c(c(=O)c2=O)NCCCN(C)CCCNc2c(c(=O)c2=O)NCCCN(C)CCCNc2c(c(=O)c2=O)NCCCN(C)CCCNc2c(c(=O)c2=O)NCCCN(C)CCCNc2c(c(=O)c2=O)NCCCN(C)CCCNc2c(c(=O)c2=O)NCCCN(C)CCCNc2c(c(=O)c2=O)NCCC1,32.9% (inactive)
11,COCCCOc1cc(C[C@@H](C[C@H](N)[C@@H](O)C[C@H](C(=O)NCC(C)(C)C(N)=O)C(C)C)C(C)C)ccc1OC,101% (inactive)
12,COc1ccc(/C(=C/c2ccc3ccccc3c2)c2nn[nH]n2)cc1OC,60.2% (inactive)
13,COCCOc1ccc(-c2csc(NC(C)=O)n2)cc1NS(=O)(=O)c1cccc2c(N(C)C)cccc12,90.3% (inactive)
14,CC1=C(Cl)C(=O)c2cc(C)ccc2C1=O,95.2% (inactive)
15,O=C(c1ccccc1)c1cccc(C(Br)Br)c1,92.5% (inactive)
16,COc1ccc(Oc2nc(Nc3ccc(N4CCOCC4)cc3)ncc2NC(=O)Nc2cccc(OC)c2)cc1,90.1% (inactive)
17,COC(=O)C1=Nc2ccc(F)cc2/C1=C\c1sc(Nc2ccc(O)cc2)nc1O,56.1% (inactive)
18,Cc1ccc([N+](=O)[O-])cc1Br,98.1% (inactive)
19,COc1cc(/C=C\C(C)=N\Nc2ccccc2)ccc1O,49% (inactive)
20,CC(C)(C)c1cc(Cl)c(O)c(CNCCO)c1,96.1% (inactive)

row,SMILES,growth
1,CCN1C(=S)N(c2ccccc2)C2NC(=S)N(/N=C/C=C/c3ccccc3OC)C21 (stereo not given),6.55% (active)
2,O=C1c2ccccc2C(=O)c2c1oc1c2c(=O)[nH]c2ccc(Cl)cc21,-32.4% (active)
3,CCOC(=O)c1cc(C(=O)c2cc(OC)c(OC)c(OC)c2)n2c1ccc1ccccc12,1.54% (active)
4,Cc1c(C(=O)/C=C/c2csc3ccccc23)[n+](=O)c2ccccc2n1[O-],-16.5% (active)
5,CCc1ccc(C2=NN(c3ccc(S(C)(=O)=O)cc3)C(=O)CC2)cc1,50.7% (inactive)
6,COc1ccc(C2C(C#N)=C(N)Oc3n[nH]c(-c4cccs4)c32)cc1I (stereo not given),86.8% (inactive)
7,COc1cc(/C(=C2/O[C@@H]([C@H]3COC(C)(C)O3)[C@H]3OC(C)(C)O[C@@H]23)c2ccc3ccccc3c2)cc(OC)c1OC,51.2% (inactive)
8,FC(F)(F)c1nc2c(NCc3ccc(-c4ccccc4)cc3)cccc2[nH]1,70.2% (inactive)
9,COc1ccc2c(O)cc3c(c2c1)[C@H](CCl)CN3C(=O)c1cc2cc(NC(=O)CCN3CCOCC3)ccc2[se]1,-25.3% (active)
10,O=C(Oc1ccc2ccc(=O)oc2c1)c1ccc(Cl)cc1,115% (inactive)
11,O=c1c2cccc3c(Nc4ccc(F)cc4)ccc(c32)c2nc3ccccc3n12,-43.8% (active)
12,CC(C)OC(=O)OCOP(=O)(OCOC(=O)OC(C)C)C1CCCN(O)C1=O (stereo not given),36.3% (inactive)
13,CN(Cc1ccc(C(F)(F)F)cc1)CC(O)C(=O)Nc1ccc(Cl)cc1 (stereo not given),-30.5% (active)
14,S=C(NCc1ccc2c(c1)OCO2)N1CCN(c2ncnc3c2oc2ccccc23)CC1,-11% (active)
15,NS(=O)(=O)c1ccc(Nc2nc(N/N=C/c3ccccn3)nc(Nc3ccccc3)n2)cc1,-29.7% (active)
16,Cc1ccc(S(=O)(=O)Oc2ccccc2-c2ccccc2)cc1,-3.07% (active)
17,O=C(Nc1cccc(C(=O)N2CCc3ccc(Cl)cc32)c1)c1ccco1,-0.651% (active)
18,CC1CCN(S(=O)(=O)c2ccc(S(=O)(=O)N3CCCC(c4nc5c(nnn5Cc5cccc(Cl)c5)c(=O)[nH]4)C3)cc2)CC1 (stereo not given),27.7% (inactive)
19,OCCN1CCN(CCCN2c3ccccc3Sc3ccc(Cl)cc32)CC1,25.3% (inactive)
20,O=C(C[n+]1ccnc2ccccc21)c1ccc(O)c(O)c1,3.88% (active)

# Source: PubChem BioAssay (NCI)
